The nature of experiment [1]: A CellTox Green Cytotoxicity Assay to monitor cytotoxicity in HepG2 cells - 16 hour (AID 1224876). Note: nearly all actives have a fitted effect of over 45% in size. Summed up:
(§1)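 Real-time cytotoxicity: fluorescence of a cell-impermeant cyanine dye binding DNA of dead HepG2 cells, measured repeatedly (0–40 h) during compound exposure at 37 C. Cells seeded 600/well with reagent, dosed after 5 h.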

Experiment [2] is described as follows: qHTS RealTime-Glo MT Cell Viability Assay in HepG2 cells - 32 hour (AID 1224877). Note: nearly all actives have a fitted effect of over 55% in size. In a few lines: (§2)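 Compound treatment began 5 h after plating HepG2 cells (600/well) with NanoLuc luciferase and prosubstrate. Plates stayed at 37 C for 40 h; luminescence was captured at six time points, 0 h through 40 h.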
Experiment [3] in a line: A CellTox Green Cytotoxicity Assay to monitor cytotoxicity in HepG2 cells - 24 hour (AID 1224878). Note: nearly all actives have a fitted effect of over 45% in size. In a few lines: as §1
The nature of experiment [4]: A CellTox Green Cytotoxicity Assay to monitor cytotoxicity in HepG2 cells - 40 hour (AID 1224879). Note: nearly all actives have a fitted effect of over 40% in size. Summed up: as §1
Experiment [5] can be described thus: qHTS RealTime-Glo MT Cell Viability Assay in HEK293 cells - 0 hour (AID 1224880). Note: top concentration of the series differs between compounds; nearly all actives have a fitted effect of over 45% in size. In a few lines:
(§3)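 Luminescence, which tracks viable cell number through reduction of the prosubstrate to a NanoLuc substrate, was read over continuous 37 C culture. Cells (600/well) were premixed with reagent and rested 5 h before 23 nL of compound in DMSO was pinned.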
For orientation: In qHTS, concentration-response curves come from the screen itself.

Experiment [6] can be described thus: A CellTox Green Cytotoxicity Assay to monitor cytotoxicity in HEK293 cells - 32 hour (AID 1224881). Note: nearly all actives have a fitted effect of over 40% in size. In a few lines:
(§4)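 Fluorescence from a DNA-binding dye excluded by viable cells was measured repeatedly in the same HEK293 wells (600 cells/well) during continuous compound exposure at 37 C. Each assay gives one read point: 0, 8, 16, 24, 32 or 40 h.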

Experiment [7] is described as follows: A CellTox Green Cytotoxicity Assay to monitor cytotoxicity in HepG2 cells - 0 hour (AID 1224882). Note: nearly all actives have a fitted effect of over 35% in size. In a few lines:
as §1

Experiment [8] is described as follows: A CellTox Green Cytotoxicity Assay to monitor cytotoxicity in HepG2 cells - 32 hour (AID 1224883). Note: nearly all actives have a fitted effect of over 50% in size. In a few lines: as §1
Experiment [9] in a line: A CellTox Green Cytotoxicity Assay to monitor cytotoxicity in HEK293 cells - 8 hour (AID 1224884). Note: nearly all actives have a fitted effect of over 35% in size. In a few lines:
as §4

A short description of experiment [10]: qHTS RealTime-Glo MT Cell Viability Assay in HepG2 cells - 16 hour (AID 1224885). Note: nearly all actives have a fitted effect of over 50% in size. Summed up: as §2
Experiment [11] in a line: qHTS RealTime-Glo MT Cell Viability Assay in HEK293 cells - 24 hour (AID 1224886). Note: nearly all actives have a fitted effect of over 50% in size. Note: potency is the fitted concentration of half-maximal effect. In a few lines:
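Quantitative high-throughput screen of the Tox21 10K library in HEK293: cells and RealTime-Glo reagents plated together, compound added at 5 h, luminescence monitored through 40 h at 37 C.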

Experiment [12] can be described thus: qHTS RealTime-Glo MT Cell Viability Assay in HEK293 cells - 8 hour (AID 1224887). Note: nearly all actives have a fitted effect of over 50% in size. Note: potency is the fitted concentration of half-maximal effect. In a few lines:
as §3

Experiment [13] is described as follows: A CellTox Green Cytotoxicity Assay to monitor cytotoxicity in HEK293 cells - 16 hour (AID 1224888). Note: nearly all actives have a fitted effect of over 35% in size. Summed up: as §4
Experiment [14] can be described thus: qHTS RealTime-Glo MT Cell Viability Assay in HepG2 cells - 0 hour (AID 1224889). Note: nearly all actives have a fitted effect of over 50% in size. Summed up:
as §2

Experiment [15] in a line: A CellTox Green Cytotoxicity Assay to monitor cytotoxicity in HepG2 cells - 8 hour (AID 1224890). Note: nearly all actives have a fitted effect of over 45% in size. Summed up:
as §1

Experiment [16] is described as follows: qHTS assay to identify small molecule antagonists of the estrogen receptor alpha (ER-alpha) signaling pathway using the BG1 cell line in the presence of 0.1 nM 17-beta-estradiol - cell viability counter screen (AID 1259241). Note: nearly all actives have a fitted effect of over 40% in size. In a few lines:
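In this screen, hormone-deprived VM7Luc4E2 cells were seeded at 4,000 per well, dosed with compound and 0.1 nM estradiol final, and incubated 22 hr at 37C and 5% CO2; fluorogenic live-cell protease signal reported viability.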

The nature of experiment [17]: qHTS assay to identify small molecule antagonists of the androgen receptor (AR) signaling pathway using the MDA cell line in the presence of 0.5 nM R1881 - cell viability counter screen (AID 1259242). Note: nearly all actives have a fitted effect of over 45% in size. Summed up:
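Live-cell protease activity was measured by CellTiter-Fluor fluorescence after 30 min. Before that, MDA-kb2 MMTV-luciferase cells had 16 hr at 37C without CO2, exposed to test compounds and 0.5 nM R1881 final.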

Experiment [18] has as its target Estrogen receptor (Homo sapiens) (UniProt P03372). The experiment is described as follows: qHTS assay to identify small molecule antagonists of the estrogen receptor alpha (ER-alpha) signaling pathway using the BG1 cell line in the presence of 0.1 nM 17-beta-estradiol (AID 1259244). Note: nearly all actives have a fitted effect of over 50% in size. Summed up: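 Luciferase luminescence (ONE-Glo, 30 min at room temperature) was read after 22 hr at 37C exposure to compounds plus 17beta-estradiol at 0.1 nM final. Cells were VM7Luc4E2 with endogenous ER-alpha and an ERE-driven luciferase, pre-cultured 5 days in hormone-depleted medium.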

A short description of experiment [19]: qHTS assay to identify small molecule phospholipidosis (PLD) inducers (AID 1259344; active = well fitted curve in the direction sought with a large enough effect; an effect the other way counts as inactive or inconclusive). In a few lines:
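Read-out is LipidTOX Red fluorescence (ex 595/em 615) imaged in HepG2 cells after 24 h compound exposure at 37 C, with Hoechst nuclear counterstain (ex 352/em 461) allowing per-cell normalisation.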

Experiment [20] is described as follows: qHTS assay to identify small molecule HDAC inhibitors (AID 1259364). Summed up:
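Luminescence read after 30 min room-temperature HDAC-Glo incubation measures cellular class I/II HDAC activity. Compounds were applied for 2 hr at 37 C to HCT-116 wild-type cells seeded the day before.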

SMILES strings stand for the structures. Inconclusive results are not listed. Active and inactive are the calls of the source. Unless noted, calls come from the whole dose curve; as a rule, active = well fitted curve in the direction sought with a large enough effect in the repeat runs; inconclusive = weak or mixed curves; inactive = no such curve, though single readings can be large; an effect the other way counts as inactive or inconclusive.

Estrogen receptor (Homo sapiens), sequence (P03372 whole entry, looked up): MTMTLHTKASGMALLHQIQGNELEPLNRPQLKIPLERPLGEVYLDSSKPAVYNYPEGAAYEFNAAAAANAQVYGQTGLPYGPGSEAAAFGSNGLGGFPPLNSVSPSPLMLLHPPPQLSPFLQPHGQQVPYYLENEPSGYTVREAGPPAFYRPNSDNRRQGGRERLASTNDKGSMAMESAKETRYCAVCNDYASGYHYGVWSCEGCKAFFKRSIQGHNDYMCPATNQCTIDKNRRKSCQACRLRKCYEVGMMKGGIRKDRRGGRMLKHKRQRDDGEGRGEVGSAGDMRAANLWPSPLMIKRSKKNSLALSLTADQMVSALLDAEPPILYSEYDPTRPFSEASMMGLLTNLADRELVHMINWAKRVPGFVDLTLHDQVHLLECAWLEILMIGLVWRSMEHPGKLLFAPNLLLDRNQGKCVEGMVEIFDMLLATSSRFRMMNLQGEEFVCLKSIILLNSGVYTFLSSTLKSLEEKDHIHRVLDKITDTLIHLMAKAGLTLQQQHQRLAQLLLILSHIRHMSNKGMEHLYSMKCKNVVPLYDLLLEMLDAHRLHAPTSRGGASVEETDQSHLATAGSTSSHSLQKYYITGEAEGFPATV

Turning to `C[C@H](CCC(=O)O)[C@H]1CC[C@H]2[C@@H]3[C@H](O)C[C@@H]4C[C@H](O)CC[C@]4(C)[C@H]3C[C@H](O)[C@]12C`, the Potency result in experiment [1], in experiment [3], in [4], in experiment [6], in [7] and in experiment [8] was “inactive” in each case. Moreover, the Potency result in experiment [9], in experiment [11], in experiment [12], in experiment [13], in experiment [14] and in experiment [15] was “inactive” in each case. In addition, the Potency entry in experiment [16], in [17], in experiment [18] and in experiment [20] was “inactive” each time. The call in experiment [2], in experiment [5], in [10] and in experiment [19] was inactive.
With `CC1CCC(C(C)(C)S)C(=O)C1` (stereo not drawn), the Potency entry in [1], in [3], in experiment [4], in [6], in experiment [7] and in [8] was “inactive” throughout. The Potency result in experiment [9], in [13], in [14], in experiment [15], in experiment [16] and in experiment [17] was “inactive” each time. Moreover, the Potency result in [18] and in experiment [20] was “inactive” each time. Besides, the outcome in [2], in experiment [5] and in [10] was inactive. In addition, the Potency in experiment [11] is 3.89 µM (active); in [12], 19.5 µM (active).
As for `CCN(CCC#N)c1ccccc1`, the Potency result in experiment [1], in experiment [3], in experiment [4], in [6], in experiment [7] and in experiment [8] was “inactive” each time. In addition, the Potency entry in experiment [9], in experiment [11], in experiment [12], in experiment [13], in experiment [14] and in [15] was “inactive” throughout. Moreover, the Potency result in experiment [16], in [17], in experiment [18] and in experiment [20] was “inactive” in each case. Moreover, the call in experiment [2], in [5] and in [10] was inactive.
Turning to `CCCCCCCCCCCCC`, the Potency result in experiment [1], in experiment [3], in experiment [4], in experiment [6], in experiment [7] and in experiment [8] was “inactive” each time. Further, the Potency result in experiment [9], in [11], in experiment [12], in experiment [13], in experiment [14] and in experiment [15] was “inactive” throughout. Moreover, the Potency entry in [16], in experiment [17], in experiment [18] and in [20] was “inactive” each time. Moreover, the outcome in experiment [2], in experiment [5] and in experiment [10] was inactive.
As to `SCCSCCS`, the Potency result in [1], in [3], in [4], in [6], in [7] and in experiment [8] was “inactive” each time. Besides, the Potency entry in experiment [9], in experiment [11], in [12], in experiment [13], in [14] and in experiment [15] was “inactive” each time. Also, the Potency entry in [16] and in experiment [17] was “inactive” in each case. Besides, the compound was classed as inactive in experiment [2], in experiment [5] and in [10].
As for `Nc1ccc(S(=O)(=O)Nc2ccccn2)cc1`, the Potency result in experiment [1], in [3], in [4], in [6], in [7] and in [8] was “inactive” in each case. The Potency entry in [9], in experiment [11], in experiment [12], in experiment [13], in experiment [14] and in experiment [15] was “inactive” each time. Further, the Potency entry in [16], in [17], in experiment [18] and in [20] was “inactive” in each case. Moreover, the call in experiment [2], in experiment [5], in experiment [10] and in [19] was inactive.
Take `CCC(=O)c1ccc(O)cc1`: the Potency entry in experiment [1], in [3], in experiment [4], in [6], in experiment [7] and in experiment [8] was “inactive” each time. The Potency result in experiment [9], in experiment [11], in experiment [12], in experiment [13], in experiment [14] and in experiment [15] was “inactive” each time. Also, the Potency result in [16], in [17] and in experiment [18] was “inactive” each time. Also, the compound was classed as inactive in [2], in experiment [5], in experiment [10] and in experiment [19].

The record behind these values is PubChem BioAssay (Tox21).
